Test results reported in article PMC4552634, “A New Set of Chemical Starting Points with Plasmodium falciparum Transmission-Blocking Potential for Antimalarial Drug Discovery” (PLoS ONE, 2015).
Like-named read-outs stand apart in the source and are kept apart here. The campaign covered roughly 13,000 compounds. About 3,200 (25%) showed an effect of 50% or more. This is one part of the list.

System: P. falciparum stage V gametocytes
Set-up: BacTiter-Glo ATP luminescence viability of purified stage V gametocytes in 384-well plates, per cent inhibition versus DMSO
Conditions: 48 h, 5 µM, inhibitor

Row | SMILES | % Inhibition [%] | % Inhibition (% Inhibition) [%]
1 | O=C(/C=C/c1cc(C(F)(F)F)ccc1F)NCCCCCN1CCC(c2c[nH]c3ccccc23)CC1 [TCMDC-140010] | -22 | 
2 | CC(C)(C)OC(=O)NCc1ccc(Nc2nnc(-c3ccc(OCC(=O)NCc4ccc(C(C)(C)C)cc4)c([N+](=O)[O-])c3)o2)cc1 [TCMDC-134991] | 114.3 | 
3 | CO/C(=C\C=C\c1cc2cc(Cl)c(Cl)cc2[nH]1)C(=O)NCCCN1CCN(c2ccc(OC)cc2)CC1 [TCMDC-139175] | -57.04 | 
4 | Cc1ccc(-c2csc(C)n2)c(C)c1 [TCMDC-125751] | 2.132 | 
5 | Oc1c(C(Nc2ccccn2)c2ccc(Cl)cc2Cl)ccc2cccnc12 (stereo not drawn) [TCMDC-125559] | 98.53 | 
6 | CSc1nccc(-c2ccc(S(=O)(=O)NC3CCC(CN4CCC(c5c[nH]c6ccccc56)CC4)CC3)s2)n1 (stereo not shown) [TCMDC-131237] |  | 110.6
7 | Cc1c[nH]c2ccc(/C=C/C(=O)NC3CCC(CCN4CCc5ccc(C#N)cc5CC4)CC3)cc12 (stereo not shown) [TCMDC-139669] | 1.674 | 
8 | CC(CN1CCN(C)CC1)C(=O)Nc1cccc(-c2ccc(-c3nc4ccccc4[nH]3)s2)c1 (stereo not shown) [TCMDC-137142] | -55.57 | 
9 | CCCC(=O)Nc1ccc(OCCN(Cc2ccccc2OC(F)(F)F)c2ccc(C(F)(F)F)c(C#N)c2)cc1 [TCMDC-132791] | 22.95 | 
10 | CCNc1cc(C(=O)N[C@@H](Cc2ccoc2)[C@H](O)CNC(C)CCCC(C)C)cc(N2CCCCS2(=O)=O)c1 (stereo partly drawn) [TCMDC-135411] | 37.57 | 
11 | Cc1cc(Nc2ccccc2)nc(Nc2ccccc2C)n1 [TCMDC-123883] | 4.396 | 
12 | O=C(c1cccc(-c2noc(C(F)(F)F)n2)c1)N1CCN(C(=O)c2ccc3cc[nH]c3c2)CC1 [TCMDC-132422] | 0.1652 | 
13 | O=C(Nc1ccc(OC2CCN(Cc3ccsc3)C2)c(Cl)c1)c1ccsc1 (stereo not shown) [TCMDC-133947] | 1.522 | 
14 | Cn1c(NC(=O)C2CCC(CNC(=O)c3ccc(O)c(-c4ccc(Cl)c(Cl)c4)c3)CC2)nc2ccccc21 (stereo not drawn) [TCMDC-140897] | 13.96 | 
15 | COc1ccc(C2CC(c3cccs3)=NN2C(=O)c2ccccc2)cc1OC (stereo not shown) [TCMDC-123755] | -49.1 | 
16 | Cc1cccc2nc(-c3ccc(-c4cccc(CN5CC(C)OC(C)C5)c4)s3)[nH]c12.O=C(O)C(F)(F)F (stereo not drawn) [TCMDC-133832] | -9.101 | 
17 | COc1cc(C)nc2ccc(NC(=O)c3ccc(C(=O)Nc4ccc5nc(C)cc(OC)c5c4)cc3)cc12 [TCMDC-139502] | 14.93 | 
18 | N=c1n(Cc2ccccc2)c2ccccc2n1CC(O)c1ccc(Cl)cc1 (stereo not drawn) [TCMDC-124078] | 66.41 | 
19 | CN(C)c1ccc(-c2ccc(C(=O)NC3CCN(Cc4cccc(C(F)(F)F)c4)CC3)s2)cc1 [TCMDC-134365] | -28.78 | 
20 | COc1ccc(CN2CCC(Oc3cccc(NC(=O)c4ccc(C(F)(F)F)cc4)c3)CC2)cc1 [TCMDC-133735] | -21.77 | 
21 | COc1ccc(-n2c(=O)c3c(n4c(SC(C)C)nnc24)-c2ccccc2CC32CCCCC2)cc1 [TCMDC-125706] | 19.59 | 
22 | CCn1cc2c3c(cc(C(=O)N[C@@H](Cc4ccccc4)[C@H](O)CNCc4cccc(OC)c4)cc31)N(C)S(=O)(=O)CC2 [TCMDC-135784] | 29.74 | 
23 | CN(C(=O)C(C)(C)Oc1ccc(Cl)cc1)C1CCN(CCCCCNC(=O)/C=C/c2ccc(Cl)c(Cl)c2)CC1 [TCMDC-139990] | 51.05 | 

Row | SMILES | % Inhibition [%] | % Inhibition (% Inhibition) [%]
24 | N#Cc1c(Cl)cccc1Oc1ccc(S(=O)(=O)NC2CCC(CN3CCC(c4c[nH]c5ccccc45)CC3)CC2)cc1 (stereo not shown) [TCMDC-140175] |  | 1.176
25 | Cc1cc(I)ccc1Nc1nc2nonc2nc1Nc1ccc(I)cc1C [TCMDC-124083] | 56.47 | 
26 | O=C(/C=C/c1cccc(F)c1)NC1CCC(CN2CCC(c3c[nH]c4ccccc34)CC2)CC1 (stereo not shown) [TCMDC-139698] |  | 74.99
27 | COc1cc(CC(C)NCC(O)c2cccc(C(F)(F)F)c2)ccc1OCc1ccccc1 (stereo not drawn) [TCMDC-131479] | 14.56 | 
28 | COc1cc(F)c2nccc([C@@H](O)CN3CCC(NCc4ccc5c(n4)NC(=O)CS5)CC3)c2c1 [TCMDC-141566] | 6.174 | 
29 | CN(C)CCC1CCCc2ccc(NC(=O)Nc3ccc(-c4ccncc4)c4ccccc34)cc21 (stereo not drawn) [TCMDC-139156] | -24.46 | 
30 | C[C@H](Cc1ccc(CCc2ccc(C[C@@H](C)NC[C@H](O)c3cccc(Cl)c3)cc2)cc1)NC[C@H](O)c1cccc(Cl)c1 [TCMDC-131551] | 114.3 | 
31 | O=c1cc(NCCCNCc2ccc(Cl)c(Cl)c2)[nH]c2ccc(Oc3ccccc3)cc12 [TCMDC-139409] | 3.988 | 
32 | Cc1ccc(-c2cc(C(=O)Nc3ccc(S(=O)(=O)N(C)Cc4ccccc4)cc3)[nH]n2)c(O)c1 [TCMDC-125181] | -25.99 | 
33 | CCOc1ccc2nccc([C@@H](O)[C@@H]3C[C@@H]4CCN3C[C@@H]4CC)c2c1 [TCMDC-123483] |  | -64.91
34 | O=C(NC1CCN(c2ccnc3ccccc23)C1)c1cccc(C(F)(F)F)c1 (stereo not shown) [TCMDC-133580] | -5.668 | 
35 | Cc1ccc(/C=C2/SC(=Nc3ccccc3)NC2=O)c(C)c1 [TCMDC-124428] | 45.43 | 
36 | Cc1cccc(C(=O)Nc2ccnc(N3CCC(N(C)Cc4ccccc4)CC3)c2)c1 [TCMDC-135001] | -20.99 | 
37 | COc1ccccc1CNc1ccnc(NCCc2cccc(C(F)(F)F)c2)n1 [TCMDC-135117] | 62.08 | 
38 | Cc1cccc(CNc2nc(C)cc(NCCC(=O)NCCOc3ccccc3)n2)c1 [TCMDC-134884] | 13.93 | 
39 | CC(O)C1CCCCN1C(=O)c1ccc(-c2cccc(-c3nc4cc(F)ccc4[nH]3)c2)cc1 (stereo not drawn) [TCMDC-132333] | 18.43 | 
40 | O=c1c2ccc(Sc3ccccn3)cc2n(-c2ccccc2)c2cc(Sc3ccccn3)ccc12 [TCMDC-137528] | 7.065 | 
41 | CC1(CCc2ccccc2)N=C(N)N(Cc2ccccc2)C(=O)C1c1ccc(Cl)c(Cl)c1 (stereo not shown) [TCMDC-136509] | 88.15 | 
42 | c1ccc(Oc2ccc(Nc3ccnc4cc(-c5ccc(CN6CCOCC6)o5)ccc34)cc2)nc1 [TCMDC-138424] | 11.61 | 
43 | Cc1ccc(/C=C/C(=O)NC2CCC(CN3CCC(c4c[nH]c5ccccc45)CC3)CC2)cc1C (stereo not shown) [TCMDC-139769] |  | 39.49
44 | Cc1ccc2nc(C)n(C3CCN(C(=O)C4(c5ccccc5)CC4)CC3)c2c1 [TCMDC-124796] | 44.07 | 
45 | N#Cc1cc([N+](=O)[O-])ccc1-n1nc(-c2cccc(Cl)c2)n(CC2CCCO2)c1=S (stereo not shown) [TCMDC-134718] | 89.7 | 
46 | Cc1ccc(-c2cccc3c(NC(=O)Nc4ccc5nccc(N6CCN(C)CC6)c5c4)cccc23)cn1 [TCMDC-139367] | -6.741 | 

Row | SMILES | % Inhibition [%] | % Inhibition (% Inhibition) [%]
47 | CSc1nccc(-c2ccc(S(=O)(=O)NC3CCC(CN4CCC(c5c[nH]c6ccccc56)CC4)CC3)s2)n1 (stereo not shown) [TCMDC-131236] |  | 106.4
48 | COc1ccc(CN2CCCN(Cc3cccc(C(=O)Nc4ccc(C)c(F)c4)c3)CC2)cc1 [TCMDC-135960] | -17.45 | 
49 | CCn1c(-c2nonc2N)nc2c(-c3ccc(CO)o3)ncc(OCCCN)c21 [TCMDC-133807] | -40.81 | 
50 | CC(C)NC(C)(C)CN(Cc1ccc(-c2ccc(C(F)(F)F)cc2)cc1)C(=O)Cn1c(CCc2cccc(F)c2F)nc(=O)c2ccccc21 [TCMDC-141084] | 71.8 | 
51 | Cc1cccc2c(N=NC(=S)N(C)C)c(O)[nH]c12 [TCMDC-137626] | -58.93 | 
52 | CC(Oc1ccc(C(=O)c2ccc(F)cc2)cc1)C(=O)N1CCc2ccccc21 (stereo not shown) [TCMDC-123555] | 10.82 | 
53 | CC(C)COc1ccc(Cl)cc1Cc1ccc(-c2nc3ccc(F)cc3[nH]2)o1 [TCMDC-136545] | 33.1 | 
54 | C=CCOc1ccccc1CNCC(O)c1cc(Br)cs1 (stereo not shown) [TCMDC-140498] | -6.926 | 
55 | Nc1nc(N)c2cc(Cc3ccc([N+](=O)[O-])cc3)cnc2n1 [TCMDC-137920] | -6.074 | 
56 | COc1ccc(CNCc2ccc(-c3cccc(-c4nc5ccc(F)cc5[nH]4)c3)cc2)cc1 [TCMDC-132721] | -29.84 | 
57 | O=C(Nc1cccc(C(F)(F)F)c1)c1ccc(S(=O)(=O)NC2CCN(CC3CCCCC3)CC2)cc1 [TCMDC-132773] | 84.32 | 
58 | C=CCc1cc(Cc2cnc(N)nc2N)cc(CCC)c1O [TCMDC-138048] | -56.02 | 
59 | O=C(/C=C/c1cccc(F)c1)NC1CCC(CN2CCC(c3c[nH]c4ccccc34)CC2)CC1 (stereo not shown) [TCMDC-139713] |  | 90.71
60 | CC(C)NC[C@@H](O)[C@H](Cc1ccccc1)NC(=O)c1cc2c3c(c1)c(C(C)C)cn3CCS(=O)(=O)N2C [TCMDC-135532] | 49.45 | 
61 | COc1ccc2nccc(NN=Cc3cccc(C)n3)c2c1 [TCMDC-142034] | -10.1 | 
62 | CN1CCC(C(=O)N(Cc2ccc(-c3ccc(CNCCc4ccccc4)cn3)cc2)C2CCN(Cc3ccccc3)CC2)CC1 [TCMDC-141552] | 110.4 | 
63 | COc1ccc(Cn2ccc3c4c(N)nc(N)nc4ccc32)cc1 [TCMDC-139862] | 105.9 | 
64 | O=C(Nc1cccc(CN2CCCN(Cc3cccc(O)c3)CC2)c1)c1ccc(Cl)c(Cl)c1 [TCMDC-141831] | -42.16 | 
65 | O=C(Nc1cccc(CN2CCCN(CC3CC3)CC2)c1)c1ccc(-c2ccccc2)cc1 [TCMDC-141846] | -26.45 | 
66 | CC(C)CNCc1ccc(-c2cccc(CNc3ccc4ncccc4c3)c2)cc1 [TCMDC-140719] | 58.47 | 
67 | CCCCCCN1CCC(NCc2ccc(OCCN3CCCC3)cc2)CC1 [TCMDC-141663] | 42.97 | 
